Measurements as given in PubChem BioAssay AID1159580 (chemical genetic matrix, 2015).
“And” between values parts separate entries of the source, which are not always exact repeats. Equal values may be shown once. Screen size: about 5,500 compounds; about 2,000 (36%) were called active. Inconclusive results (about 18%) are left out. Cut-off read from the data, not from the text of the source: active = normalized growth mostly below about 0.91 (no sharp cut-off); inconclusive = no clear call, values can overlap the other calls; inactive = mostly above about 0.92. The list shows a part of the results.

Test: chemical genetic growth profiling, strain panel (AID 1159580);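 note: tested at 20 µM; growth read once vehicle control cultures reached saturation at 30 °C; 1 = growth at the plate median or of vehicle wells; lower values mean less growth of the strain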
Settings: growth OD

Measured: normalized growth

OC(CCN1CCCCC1)(c1ccccc1)C1CCCCC1 (stereo unspecified)
inactive: S. cerevisiae deletion strains, locus YJR075W, strain HOC1, active compounds read low 1.01 and 0.98 | S. cerevisiae deletion strains, locus YKL009W, strain mrt4, active compounds read low 0.999 | S. cerevisiae deletion strains, locus YKL068W, active compounds read low 0.997 | S. cerevisiae deletion strains, locus YKL085W, strain MDH1 (second series), active compounds read low 0.998 | S. cerevisiae deletion strains, locus YKL085W, strain MDH1, active compounds read low 0.998 | S. cerevisiae deletion strains, locus YKL160W, strain elf1, active compounds read low 0.96 | S. cerevisiae deletion strains, locus YKL190W, strain CNB1, active compounds read low 1.01 | S. cerevisiae deletion strains, locus YKR001C, strain vps1, active compounds read low 0.985 | S. cerevisiae deletion strains, locus YKR026C, strain gcn3, active compounds read low 0.971 | S. cerevisiae deletion strains, locus YKR091W, strain srl3, active compounds read low 0.978 | S. cerevisiae deletion strains, locus YLL001W, strain dnm1, active compounds read low 0.918 | S. cerevisiae deletion strains, locus YLL026W, active compounds read low 0.981 | S. cerevisiae deletion strains, locus YLL041C, strain sdh2, active compounds read low 0.975 | S. cerevisiae deletion strains, locus YLR027C, strain aat2, active compounds read low 0.954 | S. cerevisiae deletion strains, locus YLR039C, strain RIC1, active compounds read low 1.12 | S. cerevisiae deletion strains, locus YLR058C, strain SHM2, active compounds read low 1.01 | S. cerevisiae deletion strains, locus YLR102C, strain apc9, active compounds read low 0.995 | S. cerevisiae deletion strains, locus YLR113W, strain HOG1, active compounds read low 0.991 | S. cerevisiae deletion strains, locus YLR221C, strain rsa3, active compounds read low 1.01 | S. cerevisiae deletion strains, locus YLR258W, strain gsy2, active compounds read low 0.992 | S. cerevisiae deletion strains, locus YLR262C, strain YPT6 (second series), active compounds read low 0.989 | S. cerevisiae deletion strains, locus YLR262C, strain YPT6, active compounds read low 1.1 | S. cerevisiae deletion strains, locus YLR268W, strain sec22, active compounds read low 0.98 | S. cerevisiae deletion strains, locus YLR320W, strain mms22, active compounds read low 0.961 | S. cerevisiae deletion strains, locus YLR330W, strain CHS5, active compounds read low 1.01 | S. cerevisiae deletion strains, locus YLR342W, strain FKS1 (second series), active compounds read low 1 | S. cerevisiae deletion strains, locus YLR342W, strain FKS1, active compounds read low 0.959 | S. cerevisiae deletion strains, locus YLR357W, strain rsc2, active compounds read low 0.939 | S. cerevisiae deletion strains, locus YLR370C, strain arc18, active compounds read low 0.974 | S. cerevisiae deletion strains, locus YLR371W, strain rom2, active compounds read low 1 | S. cerevisiae deletion strains, locus YLR384C, strain iki3, active compounds read low 0.961 | S. cerevisiae deletion strains, locus YLR418C, strain cdc73, active compounds read low 0.966 | S. cerevisiae deletion strains, locus YML016C, strain PPZ1, active compounds read low 1.01 | S. cerevisiae deletion strains, locus YML032C, strain rad52, active compounds read low 0.986 | S. cerevisiae deletion strains, locus YML120C, strain ndi1, active compounds read low 0.97 | S. cerevisiae deletion strains, locus YML124C, strain tub3, active compounds read low 0.997 | S. cerevisiae deletion strains, locus YMR058W, strain fet3, active compounds read low 0.964 | S. cerevisiae deletion strains, locus YMR078C, strain ctf18, active compounds read low 0.998 | S. cerevisiae deletion strains, locus YMR125W, strain sto1, active compounds read low 0.977 | S. cerevisiae deletion strains, locus YMR129W, active compounds read low 0.98 | S. cerevisiae deletion strains, locus YMR205C, strain PFK2, active compounds read low 0.955 | S. cerevisiae deletion strains, locus YMR223W, strain ubp8, active compounds read low 1.01 | S. cerevisiae deletion strains, locus YMR231W, strain pep5, active compounds read low 0.973 | S. cerevisiae deletion strains, locus YMR263W, strain SAP30, active compounds read low 1.01 and 0.983 | S. cerevisiae deletion strains, locus YMR307W, strain GAS1, active compounds read low 1.01 and 0.985 | S. cerevisiae deletion strains, locus YNL067W, strain RPL9B, active compounds read low 1 | S. cerevisiae deletion strains, locus YNL071W, strain lat1, active compounds read low 0.98 | S. cerevisiae deletion strains, locus YNL128W, strain TEP1, active compounds read low 1.02 | S. cerevisiae deletion strains, locus YNL153C, strain GIM3, active compounds read low 1 | S. cerevisiae deletion strains, locus YNL175C, strain NOP13, active compounds read low 1.01 | S. cerevisiae deletion strains, locus YNL183C, strain NPR1, active compounds read low 0.935 | S. cerevisiae deletion strains, locus YNL197C, strain WHI3, active compounds read low 1.03 | S. cerevisiae deletion strains, locus YNL209W, strain ssb2, active compounds read low 0.993 | S. cerevisiae deletion strains, locus YNL224C, strain SQS1, active compounds read low 0.998 | S. cerevisiae deletion strains, locus YNL233W, strain BNI4, active compounds read low 0.998 | S. cerevisiae deletion strains, locus YNL248C, strain rpa49, active compounds read low 0.995 | S. cerevisiae deletion strains, locus YNL250W, strain rad50, active compounds read low 0.999 | S. cerevisiae deletion strains, locus YNL271C, strain bni1, active compounds read low 0.989 | S. cerevisiae deletion strains, locus YNL298W, strain CLA4, active compounds read low 1.02 | S. cerevisiae deletion strains, locus YNL307C, strain MCK1, active compounds read low 0.998 | S. cerevisiae deletion strains, locus YNL322C, strain KRE1 (second series), active compounds read low 0.976 | S. cerevisiae deletion strains, locus YNL322C, strain KRE1, active compounds read low 1.01 | S. cerevisiae deletion strains, locus YNR049C, strain mso1, active compounds read low 0.967 | S. cerevisiae deletion strains, locus YNR052C, strain pop2, active compounds read low 1 | S. cerevisiae deletion strains, locus YOL006C, strain TOP1, active compounds read low 0.951 | S. cerevisiae deletion strains, locus YOL012C, strain htz1 0.776 | S. cerevisiae deletion strains, locus YOL147C, strain pex11, active compounds read low 0.994 | S. cerevisiae deletion strains, locus YOR001W, strain rrp6, active compounds read low 0.949 | S. cerevisiae deletion strains, locus YOR061W, strain CKA2, active compounds read low 1.01 | S. cerevisiae deletion strains, locus YOR069W, strain VPS5, active compounds read low 1.01 | S. cerevisiae deletion strains, locus YOR070C, strain gyp1, active compounds read low 0.986 | S. cerevisiae deletion strains, locus YOR080W, strain dia2, active compounds read low 0.971 | S. cerevisiae deletion strains, locus YOR083W, strain WHI5 (second series), active compounds read low 0.994 | S. cerevisiae deletion strains, locus YOR083W, strain WHI5, active compounds read low 0.951 | S. cerevisiae deletion strains, locus YOR106W, strain vam3, active compounds read low 0.936 | S. cerevisiae deletion strains, locus YOR136W, strain idh2, active compounds read low 1 | S. cerevisiae deletion strains, locus YOR144C, strain elg1, active compounds read low 0.993 | S. cerevisiae deletion strains, locus YOR184W, strain ser1, active compounds read low 1.01 | S. cerevisiae deletion strains, locus YOR231W, strain MKK1, active compounds read low 0.984 | S. cerevisiae deletion strains, locus YOR265W, strain rbl2, active compounds read low 0.983 | S. cerevisiae deletion strains, locus YOR270C, strain vph1, active compounds read low 0.849 | S. cerevisiae deletion strains, locus YOR290C, strain snf2, active compounds read low 0.989 | S. cerevisiae deletion strains, locus YOR316C, strain cot1, active compounds read low 1 | S. cerevisiae deletion strains, locus YPL051W, strain arl3, active compounds read low 0.984 | S. cerevisiae deletion strains, locus YPL055C, strain LGE1, active compounds read low 1.03 and 0.971 | S. cerevisiae deletion strains, locus YPL078C, strain atp4, active compounds read low 0.931 | S. cerevisiae deletion strains, locus YPL106C, strain sse1, active compounds read low 1.01 | S. cerevisiae deletion strains, locus YPL240C, strain hsp82, active compounds read low 0.976 | S. cerevisiae deletion strains, locus YPL241C, strain CIN2, active compounds read low 1.01 | S. cerevisiae deletion strains, locus YPL256C, strain CLN2, active compounds read low 0.962 | S. cerevisiae deletion strains, locus YPR119W, strain clb2, active compounds read low 0.998 | S. cerevisiae deletion strains, locus YPR141C, strain kar3, active compounds read low 1.01 | S. cerevisiae deletion strains, locus YPR163C, strain tif3, active compounds read low 0.988 | S. cerevisiae deletion strains, locus YPR167C, strain met16, active compounds read low 0.998 | S. cerevisiae deletion strains, strain wtn01, active compounds read low 0.993 | S. cerevisiae strains, strain wild type, active compounds read low 1.01
